Shown are actives, neighbours in structure and some others; about 1.8% of the full set was active somewhere.
APP transl inh: APP translation inhibition | hit rate 0.82% among 190,000 | inhibition, % at 2 µM | SH-SY5Y APP 5'UTR-luciferase reporter, luminescence;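 active means inhibition above a set limit, derived from the sample mean plus 3 SD, cut at about 45% in these data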
IEC-6 tox-1: kills IEC-6 intestinal cells in KLF5 counter-screen. inhibition, % at 5 µM. AID 1825. hit rate 0.78% among 290,000. IEC-6 cytotoxicity, luminescence viability;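 further: 0% = plate median of test compound wells and 100% = cytotoxic reference compound wells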
BaF3 parental: reduces parental Ba/F3 cell viability, JAK2V617F counter-screen; inhibition, % at 5.6 µM; hit rate 1.1% among 220,000; CellTiter-Glo ATP luminescence;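 active means inhibition above a per-campaign cutoff, the mean inhibition of all tested compounds plus 3 SD, cut at about 27% in these data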;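 further: 0% = DMSO wells and 100% = JAK Inhibitor I control wells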
KLF5 inh: kruppel-like factor 5 inhibition. DLD-1 KLF5 promoter-luciferase reporter, luminescence. inhibition, % at 5 µM. hit rate 0.23% among 290,000. AID 1700;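 active means inhibition above a per-plate limit of that plate's mean compound inhibition plus 3 SD, cut at about 60% in these data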;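 further: 0% = DMSO wells and 100% = LY294002 at 200 µM; higher means less KLF5 promoter-driven luciferase light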
Ba/F3 V617F tox: loss of viability in JAK2V617F-driven Ba/F3 cells; Ba/F3 EpoR-JAK2V617F viability, ATP luminescence; inhibition, % at 5.6 µM; hit rate 1.1% among 220,000; AID 1446;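 active means inhibition above the campaign mean plus 3 SD over all tested compounds, cut at about 24% in these data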;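 further: cytokine-independent growth of Ba/F3 cells driven by EpoR plus mutant JAK2; 0% = DMSO-treated cells and 100% = JAK inhibitor I control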
BaF3 tox 2: reduces parental Ba/F3 viability, JAK2V617F counter-screen; shares compounds with Ba/F3 V617F tox; CellTiter-Glo luminescence; cells kept alive by added IL-3; inhibition, % at 5.6 µM; hit rate 31% among 580; AID 1520;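 active means cell growth inhibition above the hit limit set in the earlier mutant JAK2 cell screen, cut at about 27% in these data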;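 further: plate controls were DMSO-treated cells for no effect and JAK Inhibitor I control wells for full effect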
JAK2V617F confrm: confirmation: loss of viability in JAK2V617F-dependent Ba/F3 cells; shares compounds with Ba/F3 V617F tox; hit rate 66% among 580; Ba/F3 EpoR-JAK2V617F viability, CellTiter-Glo luminescence; AID 1521; inhibition, % at 5.6 µM;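 active means mean inhibition above the hit cutoff derived in the earlier primary screen, cut at about 25% in these data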;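 further: 0% = DMSO-treated cells and 100% = JAK inhibitor I control wells; higher means lower luminescence from reduced cell ATP and viability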
KLF5 confirm: KLF5 inhibition, confirmation assay; shares compounds with KLF5 inh; DLD-1 KLF5 promoter firefly luciferase reporter, luminescence; inhibition, % at 4 µM; hit rate 79% among 610;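 active means inhibition above a set limit taken from the earlier primary screen, cut at about 63% in these data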;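 further: 0% = DMSO wells and 100% = LY294002 at 200 µM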
IEC-6 tox-2: kills rat IEC-6 cells in KLF5 counter-screen | hit rate 56% among 610 | inhibition, % at 4 µM | AID 1905 | IEC-6 rat intestinal cells, viability luminescence | shares compounds with KLF5 inh; in the data active means inhibition above about 23%;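 further: cells exposed to compounds for 48 hours before viability read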
IEC-6 tox confirm: confirmation of cytotoxic compounds in rat IEC-6 intestinal epithelial cells. shares compounds with IEC-6 tox-1. IEC-6 rat intestinal epithelial viability, luminescence. inhibition, % at 5 µM. hit rate 63% among 1,900. AID 1907;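 further: 0% = vehicle and 100% = reference cytotoxic drug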
Starred values were filed as active, the others as inactive; · = no result shown. Unless noted, no stated cut-off is given here; in the data, active means inhibition above about 22%; inactive means the rest.

SMILES	APP transl inh	IEC-6 tox-1	BaF3 parental	KLF5 inh	Ba/F3 V617F tox	KLF5 confirm	IEC-6 tox-2	others
COc1ccc(-c2nsc3c(N4CCCCC4C)ncnc23)cc1 (stereo not drawn)	34	-2	6	76*	-1	92*	3
CC(=O)Nc1ccc(S(=O)(=O)N(C)Cc2cnn(C)c2)cc1	·	8	·	-32	·	·	·
CCc1nnc(N/N=C/c2ccccc2Cl)n1N	6	100*	24	39	25*	·	·	BaF3 tox 2=-4;JAK2V617F confrm=-2;IEC-6 tox confirm=-6
COc1ccc(-n2nc([N+](=O)[O-])c(=NCCCN3CCCC3=O)n2O)cc1	-9	-5	2	-6	-3	·	·
C#CC(=O)N(c1cc(OC)ccc1OC)C(C(=O)NC1CCCC1)c1cccs1 (stereo not drawn)	11	101*	104*	32	102*	·	·	IEC-6 tox confirm=95*
COc1cccc(N(C(=O)CCl)C(C(=O)NCCc2ccccc2)c2cccs2)c1 (stereo not drawn)	4	87*	4	2	99*	·	·	BaF3 tox 2=21;JAK2V617F confrm=99*;IEC-6 tox confirm=41*
O=C(Nc1ccc(N2CCCC2)cc1)c1ccc(Br)o1	-57	2	3	-77	3	·	·
CCOc1cc(CNCCc2ccc(S(N)(=O)=O)cc2)ccc1OCC(=O)NC(C)(C)C	10	-3	-2	-34	-4	·	·
Cc1ccccc1OCc1nc2ccccc2c(=O)n1/N=C/c1c[nH]c2ccccc12	-6	-3	7	-25	-1	·	·
CCc1nnc(NC(=O)CCc2ccc(C)o2)s1	-3	-7	3	-1	-2	·	·
O=C(CCC1CCCN(C(=O)C2=CCCCC2)C1)N1CCN(c2ccccn2)CC1 (stereo not drawn)	-1	-3	3	-25	4	·	·
COc1ccc(N(C(=O)CCl)C(C(=O)NCCc2ccccc2)c2cccs2)cc1Cl (stereo not drawn)	-2	78*	-2	1	101*	·	·	BaF3 tox 2=25;JAK2V617F confrm=99*;IEC-6 tox confirm=42*
CCC1=Nc2cc(C(=O)NCc3ccco3)ccc2Sc2ccc(C)cc21	94*	81*	84*	75*	86*	88*	67*	IEC-6 tox confirm=65*
CCOc1ccc(C(=O)c2cc([N+](=O)[O-])ccc2N2CCOCC2)cc1	94*	92*	96*	89*	97*	95*	86*	IEC-6 tox confirm=82*
O=S(=O)(NCCN1CCOCC1)c1cc(Cl)ccc1Cl	·	4	·	-29	·	·	·
COc1ccc(NS(=O)(=O)c2ccc(O)c(NC(=O)c3ccc(S(=O)(=O)N4CCCCCC4)cc3)c2)cc1	-12	2	4	7	-1	·	·
BrC(=C\c1ccccc1)/C=N/n1cnnc1	79*	75*	-11	20	65*	·	·	BaF3 tox 2=55*;JAK2V617F confrm=96*;IEC-6 tox confirm=26*
CCOc1ccc(S(=O)(=O)NCc2ccccn2)cc1NC(=O)c1ccccc1F	·	88*	·	70*	·	81*	55*	IEC-6 tox confirm=58*
COc1cc(CNc2ccc(S(N)(=O)=O)cc2)ccc1OCC(=O)NC1CCCCC1	13	-8	4	75*	2	-12	8
CCN(CC)CCNC(=O)c1ccc(NC(=O)/C=C/c2ccc3ccccc3n2)cc1	·	5	·	-20	·	·	·
Cc1[nH]n(-c2ccccc2)c(=O)c1/C=N/NC(=O)c1ccc(O)cc1O	·	-2	·	-64	·	·	·
O=c1c2oc3ccccc3c2ncn1Cc1ccccc1Cl	0	37*	5	-18	2	·	·	IEC-6 tox confirm=26*
CCn1c(SCC(=O)Nc2cccc(C)c2)nc2ccccc2c1=O	·	22*	·	-34	·	·	·	IEC-6 tox confirm=7
Cc1ccc(S(=O)(=O)N2CCN(C(=O)C(C)Cn3cncn3)CC2)cc1 (stereo not drawn)	·	-1	·	-2	·	·	·
COc1ccc(NC(=S)N2CCN(c3ncccn3)CC2)cc1	8	-1	3	-27	0	·	·
SMILES	APP transl inh	IEC-6 tox-1	BaF3 parental	KLF5 inh	Ba/F3 V617F tox	KLF5 confirm	IEC-6 tox-2	others
Cc1cccc(CS(=O)(=O)c2ncc(Cl)c(C(=O)Nc3c(C)cccc3C)n2)c1	·	35*	·	-12	·	·	·	IEC-6 tox confirm=11
O=C1CCCN1c1ccc(S(=O)(=O)Nc2ccc3c(c2)OCCO3)cc1	39	79*	73*	78*	82*	70*	41*	IEC-6 tox confirm=50*
Cc1cc2c(cc(C(=O)OCC(=O)NCc3cccs3)n2C(C)C)o1	75*	77*	18	58	37*	·	·	BaF3 tox 2=41*;JAK2V617F confrm=90*;IEC-6 tox confirm=55*
O=C(CCl)N=c1sccn1Cc1cccc2ccccc12	13	92*	5	-15	102*	·	·	BaF3 tox 2=24;JAK2V617F confrm=99*;IEC-6 tox confirm=17
OC1(c2ccc(Cl)cc2)CCN(Cc2cn[nH]c2-c2ccc(F)cc2)CC1	·	43*	3	-13	45*	·	·	BaF3 tox 2=18;JAK2V617F confrm=34*;IEC-6 tox confirm=26*
Cc1cc(NC(=O)COC(=O)c2ccc(S(=O)(=O)N3CCCC3)cc2)no1	-8	-1	5	-18	-1	·	·
CC(C)(C)c1ccc(-c2noc(CCC(=O)NCc3ccco3)n2)cc1	68*	-1	26	62*	-3	65*	11
COc1ccc(OC)c2c1C(=O)C(Cl)=C(Cl)C2=O	·	86*	-4	7	66*	·	·	BaF3 tox 2=84*;JAK2V617F confrm=92*;IEC-6 tox confirm=63*
COc1ccc(OCCCC(=O)Nc2cccc(C(C)=O)c2)cc1	7	89*	-1	-20	73*	·	·	BaF3 tox 2=-6;JAK2V617F confrm=-4;IEC-6 tox confirm=-10
Oc1cccc(Nc2c3ccccc3nc3ccccc23)c1	·	35*	·	-5	·	·	·	IEC-6 tox confirm=36*
COc1cc(NC(=O)Cc2c(C(=O)O)n(C)c3ccccc23)cc(OC)c1OC	-30	11	2	0	3	·	·
COc1ccc(-c2[nH]ncc2CN2CCC(O)(c3ccc(Cl)cc3)CC2)cc1	·	34*	11	-7	41*	·	·	BaF3 tox 2=34*;JAK2V617F confrm=41*;IEC-6 tox confirm=23*
O=C(Nc1ccc2nc3n(c(=O)c2c1)CCCCC3)c1c(F)ccc([N+](=O)[O-])c1F	·	92*	·	62*	·	-19	22	IEC-6 tox confirm=32*
COc1ccc(CN(C(=O)/C=C/C(=O)c2ccc(OC)cc2O)C(C(=O)NC2CCCCC2)c2ccncc2)cc1 (stereo not drawn)	25	-4	10	7	4	·	·
COc1ccc(OC)c(S(=O)(=O)Nc2cc(C(=O)O)ccc2N2CC3CC(C2)c2cccc(=O)n2C3)c1 (stereo not drawn)	-16	4	5	-10	3	·	·
CCOC(=O)N1CCC(NC(=O)c2ccc3c(c2)N=C(C)c2c(C)ccc(C)c2S3)CC1	·	87*	·	71*	·	87*	61*	IEC-6 tox confirm=67*
CCCCCCN1Cc2ccccc2C1	-75	3	3	-22	3	·	·
CCOc1ccc(/C=C2\SC(=S)N(CCC(=O)Nc3ccccc3C(=O)O)C2=O)cc1	·	-2	·	9	·	·	·
CN(C)c1ccc(/C=C/c2nc3ccccc3c(=O)[nH]2)cc1	·	20	·	99*	·	94*	2
O=C(N/N=C/c1ccccc1Cl)c1[nH]c2ccc(Br)cc2c1-c1ccccc1	96*	56*	21	13	47*	·	·	BaF3 tox 2=88*;JAK2V617F confrm=100*;IEC-6 tox confirm=70*
CC1CCN(Cc2c(C(=O)N/N=C/c3cc(Cl)ccc3O)nnn2-c2nonc2N)CC1	·	50*	·	69*	·	86*	42*	IEC-6 tox confirm=49*

From PubChem BioAssay
